From PubChem
Hits are enriched below; roughly 19% of the tested compounds scored in any of these assays.
TDP1 cell CPT – qHTS for Inhibitors of human tyrosyl-DNA phosphodiesterase 1 (TDP1): qHTS in cells in presence of CPT; chicken DT40 Tdp1-/-;hTDP1 cells + 20 nM CPT, ATP luminescence, 48 h; Potency, µM (highest dose often 46.2 µM), for the others: at the top dose activity change, negative = growth inhibition, hits mostly inhibitors; hit rate 12% among 420,000; note: potency is the fitted concentration of half-maximal effect; % is set by controls: 0 for no effect and ±100 for the full control effect; nearly all actives have a fitted effect of over 55% in size
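Cell growth measured by CellTiter-Glo luminescence after a minimum 48 h, 37 C compound exposure with 20 nM CPT in Tdp1-knockout DT40 cells stably expressing hTDP1, seeded 400/well; qHTS titration format.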
S-ASM inh – Inhibitors of Secretory Acid Sphingomyelinase (S-ASM): qHTS; Sphingomyelin phosphodiesterase (Homo sapiens), P17405; Potency, µM (titrated, usually from 57.5 µM), for the others: at the top dose activity change, negative = inhibition, usual class: inhibitors; placental ASM, HMU-PC fluorogenic substrate, 60 min; AID 504937, 2011; hit rate 0.006% among 340,000; note: potency is the fitted concentration of half-maximal effect
Target sequence (P17405 47-631 limits assumed): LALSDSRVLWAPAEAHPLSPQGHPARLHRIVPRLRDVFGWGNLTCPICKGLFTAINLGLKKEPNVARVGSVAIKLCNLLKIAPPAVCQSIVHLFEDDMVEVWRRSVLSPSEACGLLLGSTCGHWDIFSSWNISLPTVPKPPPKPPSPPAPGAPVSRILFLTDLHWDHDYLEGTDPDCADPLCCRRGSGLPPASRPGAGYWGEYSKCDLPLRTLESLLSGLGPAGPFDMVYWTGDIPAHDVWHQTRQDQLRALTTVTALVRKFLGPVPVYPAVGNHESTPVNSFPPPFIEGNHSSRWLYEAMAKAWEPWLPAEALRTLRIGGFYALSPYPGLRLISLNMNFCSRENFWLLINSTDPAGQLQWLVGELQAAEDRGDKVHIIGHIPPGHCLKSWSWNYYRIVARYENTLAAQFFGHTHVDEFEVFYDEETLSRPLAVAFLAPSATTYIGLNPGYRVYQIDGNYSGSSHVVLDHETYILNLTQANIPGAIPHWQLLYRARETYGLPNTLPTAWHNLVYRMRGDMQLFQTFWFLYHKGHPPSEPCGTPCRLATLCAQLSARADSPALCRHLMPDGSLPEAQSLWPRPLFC
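HMU-PC0 cleavage (9 uM final) by human placental ASM, 60 min at 37 °C following 10 min compound exposure at RT; stopped at pH 10, fluorescence Ex 386/Em 447 nm.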
TGFb SMAD3 inh – qHTS for Inhibitors of TGF-b; HepG2 CAGA-GFP TGF-b/SMAD3 reporter, GFP fluorescence, 18 h; TGF-beta stimulated, 500 pg/mL final; Potency, µM (top dose mostly 46.1 µM), for inactives: at the top dose activity, negative = inhibition, most hits filed as inhibitors; hit rate 1.2% among 410,000; note: potency is the fitted concentration of half-maximal effect; % is set by controls: 0 for no effect and ±100 for the full control effect; nearly all actives have a fitted effect of over 65% in size
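GFP signal (ex488/em500-530) from TGF-beta-stimulated HEPG2 CAGA-GFP cells, 500 pg/mL final, 18 h at 37 degrees C in DMEM plus 1% FBS, normalized to unstimulated and DMSO-stimulated controls.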
HepG2 viability – qHTS for Inhibitors of TGF-b: Cytotox Counterscreen; HepG2 CAGA-GFP viability, ATP luminescence, 18 h; Potency, µM (doses to about 46.1 µM), for inactives: top-dose activity change, negative = cytotoxicity, most hits filed as cytotoxic; hit rate 0.76% among 410,000; AID 588856, 2011; note: potency is the fitted concentration of half-maximal effect
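CellTiter-Glo luminescence gave cytotoxicity after 18 hours at 37 degrees C. The cells were HepG2 CAGA-GFP in 1% FBS DMEM, stimulated with 500 pg/mL TGF-beta after compound addition. %Activity was normalised to no-cell wells (complete cell-killing) and DMSO (no toxicity), and curves were fitted and classified.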
DT40 TDP1 no CPT – qHTS for Inhibitors of human tyrosyl-DNA phosphodiesterase 1 (TDP1): qHTS in cells in absence of CPT | DT40 Tdp1-/- hTDP1 cells, no CPT, ATP luminescence, 48 h | Potency, µM (series often up to 46.2 µM), for the others: at the highest dose activity change, negative = growth inhibition, usual class: inhibitors | hit rate 15% among 420,000; note: potency is the fitted concentration of half-maximal effect; % is set by controls: 0 for no effect and ±100 for the full control effect; nearly all actives have a fitted effect of over 55% in size
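Chicken DT40 Tdp1-/- cells complemented with human TDP1, screened without camptothecin (DMSO vehicle only), 400 cells/well. Compounds pin-transferred, cells incubated at 37 °C for at least 48 hr. Growth read as ATP-dependent luminescence (CellTiter-Glo, 30 min at RT).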
IL1B secr inh – qHTS for Inhibitors of Inflammasome Signaling: IL-1-beta AlphaLISA Primary Screen | THP-1 LPS/ATP IL-1B secretion, AlphaLISA, 16 h; active compounds read low | hit rate 4.7% among 360,000 | activity change, % at 57.5 µM | AID 743279, 2014; in the data active = activity change below about -50%; inconclusive = mostly about -30% to -49%; note: % is set by controls: 0 for no effect and ±100 for the full control effect
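Secreted IL-1B measured by AlphaLISA bead assay after 16 h compound exposure of THP-1 cells; compounds (final up to 57.5 uM) added 1 h before LPS (250 ng/mL) and ATP (1.25 mM) stimulation; lower signal means less secretion.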
Numbers without * were called inactive; ? = inconclusive; nt = no result shown; ! = a repeat was not active. Unless noted, calls come from the whole dose curve; as a rule, active = well fitted curve in the direction sought with a large enough effect; inconclusive = small, poorly fitted or top-dose-only effect, or another doubt; inactive = no such curve, though single readings can be large; an effect the other way counts as inactive or inconclusive.

SMILES	TDP1 cell CPT	S-ASM inh	TGFb SMAD3 inh	HepG2 viability	DT40 TDP1 no CPT	IL1B secr inh
C/C(=N\NC(=O)C1(C)NC(C)(C)Cc2ccccc21)c1ccccc1 (centres undefined)	0%	3%	1%	-10%	-22%	-13
COc1cc(-c2noc(CCCC(=O)Nc3cccnc3)n2)cc(OC)c1OC	16%	-1%	1%	12%	-4%	25
CCCCc1c(-c2ccc(F)cc2)ncn1CCc1ccccc1OC	?	nt	nt	nt	21µM*	?
O=C(CN1CCN(c2ccccc2)CC1)Nc1ccncc1	?	-2%	-25%	-10%	18µM*	24
C=CC[C@H](CC(=O)N(CCO)Cc1ccccc1)C(=O)N[C@@H](COC(=O)[C@@H](CC=C)Cc1ccc(F)cc1)Cc1c[nH]c2ccccc12	16µM*	6%	?	-49%	23µM*	?
CCC1CN(C(=O)Nc2cccc3c2CCCC3)c2ccccc2O1 (centres undefined)	?	nt	?	-40%	16µM*	nt
CCOC(=O)c1[nH]c2c(c1Cc1ccccc1OC)C(=O)CC(c1ccc(OCC)cc1)C2 (centres undefined)	8.2µM*	nt	-19%	4%	9.2µM*	nt
COC(=O)C(=Cc1ccncc1)c1cccc2ccccc12	6.5µM*	nt	-20%	-15%	13µM*	0
C[C@]12CCC(=O)C=C1CC[C@H]1[C@@H]3CC[C@](O)(C(=O)CO)[C@@]3(C)C[C@H](O)[C@@]12F	?	nt	nt	nt	27µM*!	nt
Cc1ccc2cc(C#N)c(N3CCN(C(=O)c4cccs4)CC3)nc2c1	?	61%	-3%	-25%	21µM*	5
COc1cc(=O)n2c(c1C(=O)N(C)Cc1nonc1C)CCN(CC1CC=CCC1)CC2 (centres undefined)	-20%	nt	nt	nt	-15%	nt
COc1cc(/C=C/C(=O)c2cccs2)cc(OC)c1OC	3.8µM*	nt	nt	nt	1.5µM*	nt
COC(=O)c1ccc(-c2csc(NC(=O)c3ccc(S(=O)(=O)N4CCc5ccccc5C4)cc3)n2)cc1	7.3µM*	4%	-1%	-4%	5.8µM*	-1
CCc1nnc(NC(=O)c2ccc(OC)c(S(=O)(=O)N3CCCC3)c2)s1	-13%	2%	-2%	-27%	-1%	20
Cc1ccccc1NC(=O)COC(=O)/C=C/c1cn(-c2ccccc2)nc1-c1cccnc1	-1%	1%	-16%	9%	?	10
COc1cc(SC)ccc1C(=O)Nc1ccc2c(c1)OCCO2	?	1%	-1%	-37%	?	?
Oc1c(C=C2N=c3ccccc3=N2)sc(=S)n1-c1ccc2ccccc2c1	21µM*	-3%	0%	2%	-22%	47
CCS(=O)(=O)Nc1cc(C(=O)N2CCCN(C=O)CC2)c2c(c1)nc(-c1ccccc1)n2C	4%	nt	nt	nt	-4%	nt
Cc1cnc(C(=O)Nc2ccc(C)c(S(=O)(=O)N3CCCCC3)c2)cn1	-2%	-2%	8%	1%	-21%	40
Cc1ccc(-n2c(C)cc(/C=N/NC(N)=S)c2C)cc1	3.7µM*	0%	0%	5%	3.7µM*	34
COc1cccc(/C=N\NC(=O)c2cc(OCC(F)(F)F)ccc2OCC(F)(F)F)c1	?	-2%	8%	7%	?	-6
